Shiga toxin inh = A qHTS for Small Molecule Inhibitors of Shiga Toxin; Vero cells, Shiga toxin protein synthesis inhibition reporter; inhibition, % at 38.7 µM; 290,000 compounds, 9.2% hits; AID 2315, 2010; in the data active = inhibition mostly above about 28%, no sharp cut-off; inactive = mostly below about 43%; note: 0% is about no effect
Giardia FBPA inh = qHTS Assay for Inhibitors of Fructose-1,6-bisphosphate Aldolase from Giardia Lamblia; A8B2U2; purified Giardia FBPA; Potency, µM (doses to about 59.6 µM), for inactives: at the highest dose activity, negative = inhibition, hits mostly inhibitors; 290,000 compounds, 0.71% hits; AID 2451, 2010; note: potency is the fitted concentration of half-maximal effect; % is set by controls: 0 for no effect and ±100 for the full control effect; nearly all actives have a fitted effect of over 55% in size
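Giardia FBPA (40 nM reagent) was preincubated 10 min at RT with compound (up to 57.5 uM final), then substrate plus GAPDH/TPI/NAD/arsenate coupling system with diaphorase/resazurin was added; resorufin fluorescence (525/598 nm) was read after 20 min.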
LmPK inhibitor = qHTS Assay for Inhibitors of Leishmania Mexicana Pyruvate Kinase (LmPK); Potency, µM (highest dose often 57.5 µM), for inactives: at the highest dose activity change, negative = inhibition, most hits filed as inhibitors; 290,000 compounds, 0.37% hits; purified LmPK, Kinase-Glo ATP luminescence, 1 h; AID 1721, 2009; Q27686; note: potency is the fitted concentration of half-maximal effect; % is set by controls: 0 for no effect and ±100 for the full control effect
Target sequence (Q27686 whole entry, looked up): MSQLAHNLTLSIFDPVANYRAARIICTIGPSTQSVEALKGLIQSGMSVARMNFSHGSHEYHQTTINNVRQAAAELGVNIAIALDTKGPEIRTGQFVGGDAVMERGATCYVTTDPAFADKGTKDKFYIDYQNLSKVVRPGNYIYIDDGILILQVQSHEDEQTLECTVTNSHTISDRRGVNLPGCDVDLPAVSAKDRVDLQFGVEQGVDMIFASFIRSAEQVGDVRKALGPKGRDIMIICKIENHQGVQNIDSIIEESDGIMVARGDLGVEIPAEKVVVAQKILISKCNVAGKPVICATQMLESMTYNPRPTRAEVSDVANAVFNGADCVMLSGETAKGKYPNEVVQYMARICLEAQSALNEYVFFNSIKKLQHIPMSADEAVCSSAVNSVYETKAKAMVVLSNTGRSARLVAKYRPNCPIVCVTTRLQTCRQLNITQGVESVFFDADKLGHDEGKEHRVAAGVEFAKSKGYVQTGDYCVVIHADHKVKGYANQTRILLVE
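In 50 mM imidazole pH 7.2 with 7 mM MgCl2, LmPK (0.1 nM) turned over PEP (0.5 mM) and ADP (0.1 mM) for 1 h at room temperature. Luciferase read-out of ATP.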
NS1 inh = qHTS Assay for Inhibitors of Influenza NS1 Protein Function; Potency, µM (titrated, usually from 46.1 µM), for inactives: at the top dose activity, positive = more growth; 270,000 compounds, 0.4% hits; calls by dose curve; note: potency is the fitted concentration of half-maximal effect; actives are rising curves; nearly all actives have a fitted effect of over 50% in size
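Growth recovery, yeast-based: influenza A NS1 expressed in S. cerevisiae causes slow growth, and suppressors are detected by OD600. The parent strain without NS1 is used as positive control.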
Cycloheximide cs = Cycloheximide Counterscreen for Small Molecule Inhibitors of Shiga Toxin. 300,000 compounds, 12% hits. cell reporter, cycloheximide protein synthesis inhibition counterscreen. AID 2314, 2010. max response, %; in the data active = max response mostly above about 13%, no sharp cut-off; inactive = mostly below about 14%; note: read at 38.3 µM for the half of the compounds with a filed dose; 0% is about no effect
* = called active by the depositor; u = inconclusive; x = no result given; + = active, no number; [ ] = another dose, or the depositor's remark. The list is not random: actives were taken first. Their share in the collection is about 14%. Unless noted, calls come from the whole dose curve; as a rule, active = well fitted curve in the direction sought with a large enough effect; inconclusive = small, poorly fitted or top-dose-only effect, or another doubt; inactive = no such curve, though single readings can be large; an effect the other way counts as inactive or inconclusive.

SMILES | Shiga toxin inh | Giardia FBPA inh | LmPK inhibitor | NS1 inh | Cycloheximide cs
CCOCCCNC(=O)CN1CCN(Cc2ccc(Cl)cc2)C1=O | -4 | 7% | 0% | 5% | -2
O=C(CN1C(=O)c2ccccc2C1=O)[C@@H](O)CN1C(=O)c2ccccc2C1=O | x | x | x | 0% | x
O=C1C2=CC[C@H]3C(=O)N(C[C@@H]4CCCO4)C(=O)[C@@H]3[C@@H]2[C@H](O)[C@@H]2O[C@H]12 | x | -5%[12.9 µM] | x | x | x
O=C(O)c1nn(CCOc2ccc(Br)cc2)c(=O)c2ccccc12 | -2 | 14% | 0% | -23% | -1
COc1ccccc1C(=O)NCc1ccc2c(c1)OCO2 | 17 | -6% | -3% | -14% | 16
O=C(CNS(=O)(=O)c1cccc(Br)c1)NCC1CCCCC1 | -3 | x | -5% | 4% | -6
O=C(CCc1ccccc1)Nc1ccncc1 | 2 | 3% | -2% | -1% | 0
Cc1ccc2nc(SCC(=O)N3c4ccccc4CC3C)c(C)cc2c1 (stereo unspecified) | -4 | 0% | 4% | 7% | 18
CCCN1CCC(=O)N([C@H](CSc2ccc(OC)cc2)c2ccccc2)CC1 | 37* | -1% | -2% | 1% | 15*
C#CCOc1ccc2c3c(c(=O)oc2c1)CCCC3 | x | -7% | -2% | -40% | 14*
Cc1[nH]nc(Nc2ccc(C(C)C)cc2)c1[N+](=O)[O-] | 55* | -6% | -3% | -6% | 57*
CCCC1(C)Nc2ccccc2-c2nc3ccccc3n21 (stereo unspecified) | 81* | -1% | -8% | -59% | 53*
N/C(=N\OC(=O)Cc1cccs1)c1ccccc1 | 59* | 0% | -13% | -2% | 28*
COc1ccc(-c2nnc3n2N=C(c2ccc(OC)cc2OC)CS3)cc1 | -10 | 4% | x | x | 7
O=C(CN(C(=O)c1csnn1)c1ccc(F)c(Cl)c1)NC1CCCC1 | -6 | 1% | -13% | 18% | -8
c1ccc(-c2noc(C3CCCCC3)n2)nc1 | 66* | 0% | u | 2% | 32*
S=C(Nc1ccc2cn[nH]c2c1)Nc1ccc(Cl)cc1Cl | 47 | u | 0% | 0% | 18*
O=C(N/N=C/C(Br)=C\c1ccccc1)c1cccs1 | 79* | -1% | -8% | -47% | 74*
CCCN(CC(=O)Nc1ccccc1OC)C(=O)c1ccncc1 | -16 | -7% | 8% | -6% | -2
Cc1ccc(OCC(=O)c2cc(C)n(C)c2C)c([N+](=O)[O-])n1 | 80* | -29% | 4% | 51% | 29*
Nc1ccc(N=Nc2ccc(N)cc2)cc1 | 96 | 1% | -1% | x | 33*
CC(=O)Nc1ccc2c(c1)C(=O)N(c1ccc(C)cc1)C2=O | + | -3% | 26% | -3% | 51*
O=C(Nc1ccc2c(c1)CCC2)Nc1ccc2c(c1)OCO2 | 134* | 4% | 1% | x | 47*
Cc1cccc(NC(=O)C2COc3ccccc3O2)n1 (stereo unspecified) | 55* | 4% | 0% | -33% | 47*
Cn1c(-c2ccc(F)cc2)cnc1NCc1ccc(F)cc1F | 23* | -25% | 2% | -7% | 13
SMILES | Shiga toxin inh | Giardia FBPA inh | LmPK inhibitor | NS1 inh | Cycloheximide cs
O=C(Nc1ccc(N2CCCC2)cc1)c1ccc2ccccc2c1 | + | 0% | -1% | u | 49*
CCOC(=O)c1[nH]c2ccc(OC)cc2c1NC(=O)CN1CCC2(CC1)OCCO2 | -5 | 0% | -2% | -8% | 5
COc1cc(/C=C(\C#N)C(N)=O)cc(CSc2nc3ccccc3s2)c1O | x | -13% | x | x | x
O=C(COc1cccnc1[N+](=O)[O-])NCc1ccco1 | -13 | 1% | 2% | 7% | 1
Cc1cccc(/C(N)=N/OC(=O)Cc2cccs2)c1 | 96* | 7% | -12% | 1% | 68*
Cc1ccccc1NC(=O)C1Cc2ccccc2CN1C(=O)c1ccco1 (stereo unspecified) | 77* | -12% | -1% | 8% | 45*
O=C1Nc2ccccc2SC1c1ccccc1 (stereo unspecified) | -7 | 0% | 3% | -5% | -3
Cn1c(=O)cc(-c2ccccc2)c2ccccc21 | -10 | -7% | -5% | -63% | -3
CC(=O)N[C@@H](C(=O)O)C(C)(C)SN=O | x | -4% | x | x | x
CCOCc1nnc(NC(=O)c2ccc(OC)cc2)s1 | 48* | 0% | 7% | -14% | 22*
COc1ccc(OC)c(C(=O)c2coc3ccc(OCC(=O)O)cc23)c1 | -1 | 26% | -6% | 0% | -5
COc1cccc(C(=O)Nc2ccc(NC(C)=O)cn2)c1 | 65* | -2% | -20% | -2% | 31*
O=C(Nc1nccs1)c1ccc(F)c(S(=O)(=O)N2CCOCC2)c1 | 2 | -1% | -2% | 5% | -3
Cc1cc(C(=O)COC(=O)c2ccc[nH]c2=O)c(C)n1-c1ccccc1 | 24 | 5% | -6% | -9% | 23
Cc1ccccc1-c1nc(-c2ccc(NC(=O)c3ccc(Br)o3)cc2)no1 | 57* | 0% | -17% | -3% | 27*
N#Cc1ccsc1NC(=O)COC(=O)c1cc2ccccc2cc1O | 84* | -21% | -3% | 17% | 31*
O=C(O)CCCCn1cnc2c(=S)nc[nH]c21 | x | x | x | 0% | x
COc1ccc(N(Cc2cc(=O)[nH]c3ccccc23)C(=O)C(C)C)cc1 | 3 | -3% | -2% | -1% | -3
Cc1ccccc1Cn1c(C)nc2ccc([N+](=O)[O-])cc2c1=O | -16 | 8% | 8% | -16% | -3
COc1ccc(Nc2oc(COc3ccccc3F)nc2C#N)cc1 | 40 | 2% | 3% | 8% | 0
CCNC(=O)COc1ccc(-c2ccccc2)cc1 | 60* | 3% | -14% | 7% | 47*
CC(=O)C(C)Oc1ccc2c3c(c(=O)oc2c1)CCCCC3 (stereo unspecified) | 83* | -9% | 1% | -19% | 50*
CN(C)/C=N/c1nc(-c2ccc3ccccc3c2)cs1 | 61* | -4% | 0% | -39% | 47*
COc1ccc(N2CCN(c3cc(C)c4ccc(O)cc4n3)CC2)cc1 | 17 | 4% | 1% | -31% | 1
FC(F)(F)c1ccc(N/N=C/c2cccnc2)nc1 | 71* | -7% | -1% | -37% | 41*
O=C(Nc1ccc2c(c1)OCO2)c1n[nH]c(=O)c2ccccc12 | 57* | -8% | -3% | 0% | 18*
CCCOc1ccccc1C(=O)N1CCCCC1CCN1CCCCC1 (stereo unspecified) | -3 | x | x | x | -4
COc1ccccc1OCC(=O)OCC(=O)Nc1sccc1C(N)=O | -5 | 3% | -4% | 6% | 3
N=C(N)SCc1ccccn1 | 4 | -22% | 2% | 19% | 7
